Data reported in PubChem BioAssay (EPA / NIEHS).
Where “and” joins values, the source holds several entries; their conditions need not be identical. Identical values can stand only once. Some compounds were tested as several samples or in several runs, with calls that do not always agree. Calls of active or inactive are those of the source. The calls were made as follows: active = hit-call score of the fitted dose curve at least 0.9, where 1 is the maximum; inactive = score below 0.9.

These molecules were tested against Cellular tumor antigen p53 (Homo sapiens) (UniProt P04637) (assay: ATG_p53_CIS: Attagene CIS-FACTORIAL HepG2 Assay for human p53 Transcription Factor (AID 2282994)). Details: HepG2 p53 cis-element reporter, Attagene mRNA; actives raise or lower the signal.
Description: ATG_CIS is a cell-based, multiplexed-readout assay that uses HepG2, a human liver cell line, with measurements taken at 24 hours after chemical dosing in a 24-well plate.ATG_p53_CIS is one of 52 assay component(s) measured or calculated from the ATG_CIS assay. It is designed to make measurements of mRNA induction, a form of inducible reporter, as detected with fluorescence intensity signals by Reverse transcription polymerase chain reaction (RT-PCR) and Capillary electrophoresis technology.Data from the assay component ATG_p53_CIS was analyzed into 1 assay endpoint. This assay endpoint, ATG_p53_CIS, was analyzed with bidirectional fitting relative to DMSO as the negative control and baseline of activity. Using a type of inducible reporter, measures of mRNA for gain or loss-of-signal activity can be used to understand the reporter gene at the transcription factor-level as they relate to the gene TP53. Furthermore, this assay endpoint can be referred to as a primary readout, because this assay has produced multiple assay endpoints where this one serves a reporter gene function. To generalize the intended target to other relatable targets, this assay endpoint is annotated to the dna binding intended target family, where the subfamily is tumor suppressor.
Human liver HepG2 cells are transiently transfected with multiple reporter transcription units (MRTUs) in 6-well plates using FuGene 6 reagent (Roche; 3 ml FuGene/1 mg DNA). The MRTU constructs are regulated by a cis-regulating element (promoter). […] A major difference between the CIS and TRANS system is that in CIS activities of endogenous TFs are measured, whereas the TRANS assay evaluates changes in activities of exogenous, chimeric NR-Gal4 proteins. […] At the end of 24 hour incubation, total RNA was isolated using TriZol reagent (Invitrogen). The isolated RNA is then reverse-transcribed using oligo(dT) primer and Mo-MLV reverse transcriptase (Invitrogen) with DNAse I (Ambion) treatment for 30 min. The one-tenth of the produced cDNA was amplified by PCR using Taq DNA polymerase (Invitrogen) and two reporter sequence-specific primers. The PCR products were fluorescently labeled by primer extension with 6-arboxyfluorescein (6-FAM) 5'-labeled reporter sequence-specific primer (2 min at 95 C, 20 s at 68 C and 10 min at 72 C) and these products were digested with 5U of HpaI (New England Biolabs) for 2h at 37 C. The fragments were purified using Qiaquick PCR columns (Qiagen), analyzed on an ABI 3130xL genetic analyzer (Applied Biosystems) with peak positions identified by using a set of X-rhodamine (ROX)-labeled MapMarker1000 molecular weight standards (BioVentures). The raw capillary electrophoresis data was processed using Attagraph software (Attagene).

Cellular tumor antigen p53 (Homo sapiens), sequence (P04637 whole entry, looked up): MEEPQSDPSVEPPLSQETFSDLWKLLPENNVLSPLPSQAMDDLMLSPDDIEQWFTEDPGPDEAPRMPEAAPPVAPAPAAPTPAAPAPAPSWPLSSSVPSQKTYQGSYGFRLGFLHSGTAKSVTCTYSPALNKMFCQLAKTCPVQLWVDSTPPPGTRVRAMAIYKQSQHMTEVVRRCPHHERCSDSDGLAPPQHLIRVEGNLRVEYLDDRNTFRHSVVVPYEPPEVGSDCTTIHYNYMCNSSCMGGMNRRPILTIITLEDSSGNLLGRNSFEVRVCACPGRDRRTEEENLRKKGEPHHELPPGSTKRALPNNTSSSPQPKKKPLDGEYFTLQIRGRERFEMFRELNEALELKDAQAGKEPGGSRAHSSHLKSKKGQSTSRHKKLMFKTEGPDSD

Question: How did the outcome turn out when C1CC2OC2CC1C1CO1 (stereo not given) was run?
Answer: inactive

Question: CC#Cc1cc(C)nc(Nc2ccccc2)n1 was tested. Which outcome did it give?
Answer: inactive

Question: With CCCCCCCCCc1ccc(O)cc1 as the molecule, how does the outcome read?
Answer: inactive

Question: For Oc1c(Cl)c(Cl)c(Cl)c(Cl)c1Cl, which AC50 is on record?
Answer: 51 µM (active)

Question: What about the outcome of the same molecule?
Answer: inactive

Question: Which outcome does the source give for CCCCCCOC(=O)c1ccccc1C(=O)OCCCCCC here?
Answer: inactive

Question: Which outcome does the source give for COc1ccc(O)c(C(C)(C)C)c1 here?
Answer: inactive

Question: For Clc1ccc(Cl)cc1, which outcome is on record?
Answer: inactive

Question: Which outcome does the source give for ClC1=C(Cl)[C@]2(Cl)[C@@H]3[C@@H]4C[C@@H]([C@H]5O[C@@H]45)[C@@H]3[C@@]1(Cl)C2(Cl)Cl here?
Answer: inactive

Question: With Cc1ccccc1O as the molecule, how does the outcome read?
Answer: inactive

Question: How did the outcome turn out when CC(C)(O)C(=O)Nc1ccc([N+](=O)[O-])c(C(F)(F)F)c1 was run?
Answer: inactive

Question: CO/C=C(/C(=O)OC)c1ccccc1COc1cccc(C(F)(F)F)n1 was tested. Which outcome did it give?
Answer: inactive

Question: How did the outcome turn out when Clc1ccc(C(c2ccccc2Cl)C(Cl)(Cl)Cl)cc1 (stereo not given) was run?
Answer: inactive

Question: What does the source list for CC(C)(c1ccccc1)c1ccc(O)cc1?
Answer: outcome: inactive; AC50: 57 µM (active)

Question: Which AC50 does the source give for c1ccc(-c2ccccc2)cc1 here?
Answer: 197 µM (active)

Question: Cc1cc2c3c(c1)C(c1ccccc1)=N[C@@H](NC(=O)c1ccncc1)C(=O)N3CC2 was tested. Which outcome did it give?
Answer: inactive

Question: With Cc1cc(O)ccc1Cl as the molecule, how does the outcome read?
Answer: inactive

Question: How did the AC50 turn out when O=C(O)C(F)(F)C(F)(F)C(F)(F)C(F)(F)C(F)(F)C(F)(F)C(F)(F)C(F)(F)C(F)(F)F was run?
Answer: 46.9 µM (active) and 69.4 µM (active)

Question: What about the outcome of the same molecule?
Answer: inactive

Question: Which outcome does the source give for NS(=O)(=O)C(F)(F)C(F)(F)C(F)(F)C(F)(F)C(F)(F)C(F)(F)C(F)(F)C(F)(F)F here?
Answer: inactive

Question: What about the AC50 of the same molecule?
Answer: 112 µM (active)

Question: Which outcome does the source give for CCC(C)c1cc([N+](=O)[O-])cc([N+](=O)[O-])c1O (stereo not given) here?
Answer: inactive

Question: What does the source list for Oc1ccc(C(c2ccc(O)cc2)(C(F)(F)F)C(F)(F)F)cc1?
Answer: AC50: 16.9 µM (active); outcome: inactive

Question: Cc1cc(-c2ccc(N)c(C)c2)ccc1N was tested. Which outcome did it give?
Answer: inactive

Question: What about the AC50 of the same molecule?
Answer: 100 µM (active)

Question: Which AC50 does the source give for CC(c1ccc(O)cc1)(c1ccc(O)cc1)c1ccc(O)cc1 here?
Answer: 11.1 µM (active)

Question: Which outcome does the source give for O=C(NC(=O)c1c(F)cccc1F)Nc1cc(Cl)c(OC(F)(F)C(F)F)c(Cl)c1 here?
Answer: inactive

Question: O=C(N[C@H]1CN2CCC1CC2)c1cc2ccoc2cn1 was tested. Which outcome did it give?
Answer: inactive

Question: Oc1ccc(Cl)cc1Cl was tested. Which outcome did it give?
Answer: inactive

Question: How did the AC50 turn out when ClC1=C(Cl)[C@]2(Cl)[C@@H]3[C@@H](Cl)[C@H]4O[C@H]4[C@@H]3C1(Cl)C2(Cl)Cl was run?
Answer: 100 µM (active)

Question: With O=NN(c1ccccc1)c1ccccc1 as the molecule, how does the outcome read?
Answer: inactive

Question: With O=S(=O)(O)C(F)(F)C(F)(F)C(F)(F)C(F)(F)F as the molecule, how does the outcome read?
Answer: inactive

Question: For CCOP(=S)(OCC)SCSC(C)(C)C, which outcome is on record?
Answer: inactive

Question: Which outcome does the source give for Clc1ccc(C(Cl)(Cl)Cl)cc1 here?
Answer: inactive

Question: How did the outcome turn out when CCC(=O)O[C@H]1CC[C@H]2[C@@H]3CCC4=CC(=O)CC[C@]4(C)[C@H]3CC[C@]12C was run?
Answer: inactive

Question: And the AC50?
Answer: 100 µM (active)

Question: With ClC(Cl)=C(c1ccc(Cl)cc1)c1ccc(Cl)cc1 as the molecule, how does the outcome read?
Answer: inactive

Question: For Nn1cnnc1, which outcome is on record?
Answer: inactive
